AC50 and outcome data for 39 molecules are collected here from PubChem BioAssay (EPA / NIEHS).

Structures are written as SMILES. Some compounds were tested as several samples or in several runs, with calls that do not always agree. Activity calls are given as the source filed them. How the source made its calls: active means hit-call score of the fitted dose curve at least 0.9, where 1 is the maximum; inactive means score below 0.9.

Read-out in this experiment: Vascular cell adhesion molecule 1 (VCAM1), VCAM1 (gene 7412)
Kind of experiment: BSK_4H_VCAM1: BioMAP Diversity Plus: 4H Assay for Vascular cell adhesion molecule 1 (VCAM1) Biomarker Activity (AID 2283033). To be noted: primary human endothelial cells (HUVEC); actives raise or lower the signal. The method, then:
BSK_4H is a cell-based, multiplexed-readout assay that uses umbilical vein endothelium, a human vascular primary cell, with measurements taken at 24 hours after chemical dosing in a 96-well plate.BSK_4H_VCAM1 is an assay component measured in the BSK_4H assay. It measures VCAM-1 antibody related to regulation of gene expression using ELISA technology.Data from the assay component BSK_4H_VCAM1 was analyzed into 1 assay endpoint. This assay endpoint, BSK_4H_VCAM1, was analyzed with bidirectional fitting relative to DMSO as the negative control and baseline of activity. Using a type of binding reporter, gain or loss-of-signal activity can be used to understand changes in the signaling as they relate to the gene VCAM1. Furthermore, this assay endpoint can be referred to as a primary readout, because this assay has produced multiple assay endpoints where this one serves a signaling function. To generalize the intended target to other relatable targets, this assay endpoint is annotated to the cell adhesion molecules intended target family, where the subfamily is Immunoglobulin CAM.
The levels of cell surface (or secreted, indicated by the prefix "s") biomarker endpoints were measured by ELISA. Overt cytotoxicity to cells in confluent adherent cultures (all systems other than the BT system) was assessed by measuring total protein levels using sulforhodamine B (SRB) staining in parallel cultures at the time of biomarker measurements, indicated as SRB endpoints. For proliferation assays for adherent cell types, individual cell types are cultured at sub-confluence and relative cell numbers quantified by SRB staining at time points optimized for each system (48 h: 3C and CASM3C systems; 72 h: BT and HDF3CGF systems; 96 h: SAg system). SRB was performed by staining cells with 0.1% SRB after fixation with 10% TCA and reading wells at 560 nm.Viability and proliferation of PBMC (T cells) was quantified by Alamar Blue reduction for the SAg and BT systems. For PBMC viability (referred to as PBMC Cytotoxicity within the assay endpoint names), cells were plated (75,000/well in a 96-well plate) and then chemical samples added for 1 h before addition of activators, SEB and TSST-1 (20 ng/mL final concentration each). Cells were incubated for 90 h. Then, Alamar Blue (20 uL/well) (Invitrogen, Cat DAL1100) was added for 6 h, and the plates were read with a fluorescence microplate reader at 546/580 nm (excitation/emission). For PBMC proliferation, cells were plated and activated as above but incubated for only 16 h prior to addition of Alamar Blue. Plates were read after 6 h.
With `O=C1CCCCCCCCCCCCCCO1`, the AC50 (commonly the concentration at which the activity in the assay is half-maximal) was 27.4 µM (active).

`CC[Si](OC(C)=O)(OC(C)=O)OC(C)=O`: the AC50 was 0.195 µM (active) and the outcome was inactive.

Regarding `CC(=O)OCCC(C)CC(C)(C)C` (stereo not given), the result was inactive.

With `CC1CCC(C(C)CS)CC1S` (stereo not given), the AC50 is 29.1 µM (active).

Turning to `CCCCC(CC)COC(=O)/C=C\C(=O)OCC(CC)CCCC` (stereo not given), the outcome was inactive.

For `Nc1cc([N+](=O)[O-])ccc1Cl`, the result was inactive.

Turning to `CCn1c2ccccc2c2cc(N)ccc21`, the outcome was inactive.

With `O=C1OC2(c3cc(Br)c(O)c(Br)c3Oc3c2cc(Br)c(O)c3Br)c2c(Cl)c(Cl)c(Cl)c(Cl)c21`, the AC50 is 4.23 µM (active).

With `CC(=O)O[C@]1(C(C)=O)CC[C@H]2[C@@H]3C[C@H](C)C4=CC(=O)CC[C@]4(C)[C@H]3CC[C@@]21C`, the outcome was inactive.

As for `BrC1CCC(Br)C(Br)CCC(Br)C(Br)CCC1Br` (stereo not given), the AC50 was 2.95 µM (active).

Regarding `CCCCC(CC)COCCC#N` (stereo not given), the outcome was inactive.

Consider `N#Cc1ccc(CC(=NNC(=O)Nc2ccc(OC(F)(F)F)cc2)c2cccc(C(F)(F)F)c2)cc1`, for which the result was inactive.

For the molecule `O=C(O)C[C@H](O)C[C@H](O)/C=C/c1c(C2CC2)nc2ccccc2c1-c1ccc(F)cc1`, the outcome was inactive.

Take `O=[N+]([O-])c1cc(C(F)(F)F)ccc1Cl`: the outcome was inactive.

As for `COc1cc(C=O)ccc1OC(=O)C(C)C`, the result was inactive.

Regarding `OC1OC[C@@H](O)[C@H](O)[C@H]1O` (stereo not given in full), the result was inactive.

Regarding `CC(C)(COC(=O)c1ccccc1)COC(=O)c1ccccc1`, the AC50 is 20 µM (active).

As for `CNC[C@H](O)c1cccc(O)c1`, the outcome was inactive.

`C=CCOC(=O)CCC1CCCCC1`: the result was inactive.

Consider `CCCCC/C=C/C=C/C=O`, for which the AC50 is 33.3 µM (active).

Take `c1ccc2sc(SN(C3CCCCC3)C3CCCCC3)nc2c1`: the AC50 is 5.45 µM (active).

With `c1ccc2c(c1)c1cccc3ccc4cccc2c4c31`, the outcome was inactive.

`CC1COc2ccccc2N1C(=O)C(Cl)Cl` (stereo not given): the AC50 is 8.19 µM (active).

Consider `O=C(O)c1ccc([N+](=O)[O-])cc1`, for which the result was inactive.

Turning to `COC(=O)c1ccc(C)cc1`, the result was inactive.

Regarding `Cc1ccc2n[nH]nc2c1`, the outcome was inactive.

For the molecule `NCCNCCN`, the outcome was inactive.

On to `CC(=O)[C@H]1CC[C@H]2[C@@H]3CC=C4C[C@@H](O)CC[C@]4(C)[C@H]3CC[C@]12C`, for which the result was inactive.

As to `CC(=O)Nc1ccccc1O`, the result was inactive.

`Cc1ccc(Nc2ccc(O)c3c2C(=O)c2ccccc2C3=O)cc1`: the outcome was inactive.

With `O=C(O)c1cn(C2CC2)c2cc(N3CCNCC3)c(F)cc2c1=O`, the outcome was inactive.

With `O=C(O)c1cn(-c2ccc(F)cc2)c2cc(N3CCNCC3)c(F)cc2c1=O`, the outcome was inactive.

Regarding `O=C=NC1CCC(CC2CCC(N=C=O)CC2)CC1` (stereo not given), the result was inactive.

As for `CC(C)Oc1ccccc1O`, the outcome was inactive.

On to `Nc1cc([N+](=O)[O-])ccc1O`, for which the outcome was inactive.

In the case of `CCc1c(C)cc(N)c(CC)c1N`, the outcome was inactive.

With `O=P(c1ccccc1)(c1ccccc1)c1ccccc1`, the outcome was inactive.

Consider `C[C@H]1C[C@@H]2[C@H]([C@@H](O)C[C@@]3(C)[C@H]2CC[C@]3(O)C(=O)CO)[C@@]2(C)C=CC(=O)C=C12`, for which the result was inactive.

On to `CC(C)c1ccc(C(C)C)cc1`, for which the AC50 is 35.1 µM (active).
